Laboratory results as given in PubChem BioAssay (NCI).
About 79,000 compounds went through this panel and 15% of them were active in at least one assay; those are over-represented in the sample as a whole. Values without a mark were called inactive. The source made the active and inactive calls. Cut-off read from the data, not from the text of the source: active = growth inhibition above about 70%; inactive = the rest.

Assay: NCI Yeast Anticancer Drug Screen. Data for the wt2 strain (AID 169);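 note: 0% = growth of vehicle-treated yeast cultures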
Settings: S. cerevisiae wt2 strain growth inhibition; at 33.0 µM; active compounds read high
Method in brief: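 Values express reduction in yeast growth under compound treatment, referenced to vehicle-treated cells.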

Structure (SMILES)	growth inhibition
COc1ccc2nc3cccc([N+](=O)[O-])c3c(NCCNCCN(C)C)c2c1	-3%
Cc1cccc(/C=N/NC(=S)NC2CCCCC2)n1	26%
COC(=O)C(=O)c1c(-c2ccc(Cl)c(Cl)c2)[nH]c2[nH]n(-c3ccccc3)c(=O)c2c1=O	57%
c1ccc([P+](CCN2Cc3ccccc3C2)(c2ccccc2)c2ccccc2)cc1	31%
Cc1cc(C)c2[s+]snc2c1	7%
CC(C)(Br)C(=O)/C=C/c1ccccc1	10%
Cc1ccc(S(=O)(=O)NC(=O)C2C(=O)CC3(CCCCC3)CC2=O)cc1	84% (active)
NC(=S)N1N=C2c3ccccc3CC[C@H]2[C@@H]1c1ccc(Cl)cc1	35%
O=[N+]([O-])/C=C/c1cc2ccc3ccccc3c2[nH]1	95% (active)
O=C1C(=C2CCCC2)CCC1CN1CCCCC1 (configuration not stated)	68%
OC(CC(O)(C(F)(F)F)C(F)(F)F)c1ccc(C(O)CC(O)(C(F)(F)F)C(F)(F)F)cc1 (configuration not stated)	99% (active)
COc1cc2c(cc1OC)[C@@H](Nc1ccc(C#N)cc1)C1COC(=O)[C@@H]1C2c1cc(OC)c(O)c(OC)c1 (some centres not stated)	90% (active)
O=c1cccccc1[O-].O=c1cccccc1[O-].O=c1cccccc1[O-].[Eu+3]	99% (active)
O=C1c2ccccc2C(=O)c2sc(Nc3ccccc3Cl)nc21	99% (active)
NC(CCCCCCCCCCCCC(N)C(=O)c1ccccc1)C(=O)c1ccccc1 (configuration not stated)	96% (active)
CC1=C(C)C(=O)C2=C(OCCO2)C1=O	-13%
c1ccc(-c2cc(C3CO3)c3ccccc3n2)cc1 (configuration not stated)	77% (active)
S=C1C(=Nc2ccccc2)N(c2ccccc2)/C(=N\c2ccccn2)N1c1ccccc1	99% (active)

Structure (SMILES)	growth inhibition
CCC(OC(C)=O)C1CC(C(C)C)CCC1C (configuration not stated)	-3%
CC(C)=CCc1c2c(c(O)c3c(=O)c(-c4ccc(O)c(O)c4)coc13)C=CC(C)(C)O2	92% (active)
O=C(NC(N1CCN(c2cc3c(cc2F)c(=O)c(C(=O)O)cn3C2CC2)CC1)(C(F)(F)F)C(F)(F)F)c1ccccc1	9%
Fc1cc(F)c(F)c(S)c1F	56%
COc1ccc2cc3c4cc5c(cc4cc[n+]3cc2c1OC)OCO5	87% (active)
CCCCCCCCNCCCCCCCC	99% (active)
Nc1cc(Cl)ccc1Nc1ccccc1	5%
O=C(/C(=C/c1ccc(O)cc1)c1ccccc1)c1ccccc1	98% (active)
O=Cc1ccccc1C=O	-35%
C1=CCN([B-](c2ccccc2)[C+]2CCCCC2)C=C1	94% (active)
CC/C(=C(\c1ccccc1)c1ccc(OCC[N+](C)(C)C)cc1)c1ccccc1	99% (active)
O=S(=O)(c1cccc(C(F)(F)F)c1)N1c2ccccc2-n2cccc2C1c1cccnc1 (configuration not stated)	93% (active)
Nc1ccc2c(c1)C(=O)c1c(F)cccc1-2	4%
CN(C)/C(=N/C(=S)Nc1ccccc1)SCc1ccccc1	11%
CCN(CC)C(=S)N/N=C(\C)c1ccccc1O	97% (active)
CC(C)OC(=O)NNc1cc(Cl)ccc1Cl	29%
CC(C)CCC[C@@H](C)[C@H]1CC[C@H]2[C@@H]3CC[C@H]4C[C@H](N)CC[C@]4(C)[C@H]3CC[C@]12C	-4%
O=C1c2ccccc2-c2ccc(N=Cc3ccccc3)cc21	51%

Same assay, conditions: S. cerevisiae wt2 strain growth inhibition; at 100.0 µM; active compounds read high

Structure (SMILES)	growth inhibition
COc1ccc2nc3cccc([N+](=O)[O-])c3c(NCCNCCN(C)C)c2c1	1%
Cc1cccc(/C=N/NC(=S)NC2CCCCC2)n1	18%
COC(=O)C(=O)c1c(-c2ccc(Cl)c(Cl)c2)[nH]c2[nH]n(-c3ccccc3)c(=O)c2c1=O	56%
c1ccc([P+](CCN2Cc3ccccc3C2)(c2ccccc2)c2ccccc2)cc1	93% (active)
Cc1cc(C)c2[s+]snc2c1	30%
CC(C)(Br)C(=O)/C=C/c1ccccc1	18%
Cc1ccc(S(=O)(=O)NC(=O)C2C(=O)CC3(CCCCC3)CC2=O)cc1	83% (active)
NC(=S)N1N=C2c3ccccc3CC[C@H]2[C@@H]1c1ccc(Cl)cc1	89% (active)
O=[N+]([O-])/C=C/c1cc2ccc3ccccc3c2[nH]1	93% (active)
O=C1C(=C2CCCC2)CCC1CN1CCCCC1 (configuration not stated)	93% (active)
OC(CC(O)(C(F)(F)F)C(F)(F)F)c1ccc(C(O)CC(O)(C(F)(F)F)C(F)(F)F)cc1 (configuration not stated)	100% (active)
COc1cc2c(cc1OC)[C@@H](Nc1ccc(C#N)cc1)C1COC(=O)[C@@H]1C2c1cc(OC)c(O)c(OC)c1 (some centres not stated)	93% (active)
O=c1cccccc1[O-].O=c1cccccc1[O-].O=c1cccccc1[O-].[Eu+3]	98% (active)
O=C1c2ccccc2C(=O)c2sc(Nc3ccccc3Cl)nc21	98% (active)
NC(CCCCCCCCCCCCC(N)C(=O)c1ccccc1)C(=O)c1ccccc1 (configuration not stated)	96% (active)
CC1=C(C)C(=O)C2=C(OCCO2)C1=O	-5%
c1ccc(-c2cc(C3CO3)c3ccccc3n2)cc1 (configuration not stated)	99% (active)
S=C1C(=Nc2ccccc2)N(c2ccccc2)/C(=N\c2ccccn2)N1c1ccccc1	95% (active)

Structure (SMILES)	growth inhibition
CCC(OC(C)=O)C1CC(C(C)C)CCC1C (configuration not stated)	40%
CC(C)=CCc1c2c(c(O)c3c(=O)c(-c4ccc(O)c(O)c4)coc13)C=CC(C)(C)O2	87% (active)
O=C(NC(N1CCN(c2cc3c(cc2F)c(=O)c(C(=O)O)cn3C2CC2)CC1)(C(F)(F)F)C(F)(F)F)c1ccccc1	34%
Fc1cc(F)c(F)c(S)c1F	98% (active)
COc1ccc2cc3c4cc5c(cc4cc[n+]3cc2c1OC)OCO5	97% (active)
CCCCCCCCNCCCCCCCC	99% (active)
Nc1cc(Cl)ccc1Nc1ccccc1	95% (active)
O=C(/C(=C/c1ccc(O)cc1)c1ccccc1)c1ccccc1	93% (active)
O=Cc1ccccc1C=O	86% (active)
C1=CCN([B-](c2ccccc2)[C+]2CCCCC2)C=C1	98% (active)
CC/C(=C(\c1ccccc1)c1ccc(OCC[N+](C)(C)C)cc1)c1ccccc1	99% (active)
O=S(=O)(c1cccc(C(F)(F)F)c1)N1c2ccccc2-n2cccc2C1c1cccnc1 (configuration not stated)	91% (active)
Nc1ccc2c(c1)C(=O)c1c(F)cccc1-2	64%
CN(C)/C(=N/C(=S)Nc1ccccc1)SCc1ccccc1	14%
CCN(CC)C(=S)N/N=C(\C)c1ccccc1O	98% (active)
CC(C)OC(=O)NNc1cc(Cl)ccc1Cl	35%
CC(C)CCC[C@@H](C)[C@H]1CC[C@H]2[C@@H]3CC[C@H]4C[C@H](N)CC[C@]4(C)[C@H]3CC[C@]12C	5%
O=C1c2ccccc2-c2ccc(N=Cc3ccccc3)cc21	92% (active)
